Experimental data from PubChem BioAssay (NCI).
Values joined by “and” are separate entries in the source; they are usually repeats but may differ in a detail not shown here. Equal entries are not always repeated. This is part of a sample that, as a whole, favours compounds with a hit. Of some 79,000 tested, about 15% had one in any assay. A structure can be active in one record and inactive in another. Active and inactive are the calls of the source. Rule as the data show it: active = growth inhibition above about 70%; inactive = the rest.

Legend:
[1] = NCI Yeast Anticancer Drug Screen. Data for the rad14 strain (AID 159);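 also: 0% = growth of vehicle-treated control cultures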; conditions: S. cerevisiae rad14 strain growth inhibition, stronger effect = higher value
Method in brief: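 Readout: yeast growth inhibition, referenced to vehicle-only cultures. Strain bears a defined alteration in DNA damage repair.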

[2] = NCI Yeast Anticancer Drug Screen. Data for the sgs1 mgt1 strain (AID 161);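 also: 0% = growth of cultures given vehicle only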; conditions: S. cerevisiae sgs1 mgt1 strain, stronger effect = higher value
Method in brief: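 Growth of a repair-deficient yeast mutant was monitored after compound treatment and expressed as inhibition relative to vehicle-treated cultures.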

[3] = NCI Yeast Anticancer Drug Screen. Data for the CLN2oe strain (AID 163);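 also: 0% = growth of vehicle-only control cultures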; conditions: S. cerevisiae CLN2oe strain, stronger effect = higher value
Method in brief: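 Compound-treated yeast; growth vs vehicle ctrl = % inhibition. Genetically altered strain (cell-cycle control).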

[4] = NCI Yeast Anticancer Drug Screen. Data for the cln2 rad14 strain (AID 165);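 also: 0% = growth equal to vehicle treated cultures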; conditions: S. cerevisiae cln2 rad14 strain, stronger effect = higher value
Method in brief: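 Growth inhibition, relative to vehicle-treated controls, is the read-out. The test organism is a yeast strain with defined genetic alterations, cln2 rad14.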

[5] = NCI Yeast Anticancer Drug Screen. Data for the bub3 strain (AID 167); conditions: S. cerevisiae bub3 mutant strain, stronger effect = higher value
Method in brief: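 Part of a panel of yeast mutants defective in DNA damage repair or cell cycle regulation. Each strain is grown with compound, and inhibition is calculated relative to solvent-treated cultures.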

[6] = NCI Yeast Anticancer Drug Screen. Data for the wt2 strain (AID 169);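 also: 0% = growth of vehicle-treated yeast cultures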; conditions: S. cerevisiae wt2 strain growth inhibition, stronger effect = higher value
Method in brief: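 Compound exposure of yeast; growth compared with vehicle controls; inhibition reported.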

[7] = NCI Yeast Anticancer Drug Screen. Data for the mlh1 strain (AID 171);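 also: 0% = growth of vehicle-treated control cultures of the same strain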; conditions: S. cerevisiae mlh1 strain growth inhibition, stronger effect = higher value
Method in brief: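 Compounds are applied to a genetically altered yeast strain, and its growth is compared with that of vehicle-treated cultures to give percent inhibition.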

[8] = NCI Yeast Anticancer Drug Screen. Data for the mlh1 rad18 strain (AID 175); conditions: S. cerevisiae mlh1 rad18 strain growth inhibition, stronger effect = higher value
Method in brief: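 Cells of a genetically altered yeast strain, deficient in DNA damage repair, were treated with compound. Their growth was then compared with that of vehicle-treated cultures to give inhibition.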

[9] = NCI Yeast Anticancer Drug Screen. Data for the rad18 strain (AID 177); conditions: S. cerevisiae rad18 mutant growth inhibition, stronger effect = higher value
Method in brief: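 Compounds are applied to a repair-deficient yeast strain, and growth is compared with that of vehicle-treated cultures to give percent inhibition.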

[10] = NCI Yeast Anticancer Drug Screen. Data for the wt1 strain (AID 149);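 also: 0% = growth of vehicle-treated wt1 cultures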; conditions: S. cerevisiae wt1 strain (SPY 50644) growth inhibition, stronger effect = higher value
Method in brief: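 The wt1 strain was treated with compounds, and growth was compared with vehicle-treated cultures to give inhibition.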

[11] = NCI Yeast Anticancer Drug Screen. Data for the rad50EPP+ strain (AID 151);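 also: 0% = growth of vehicle-treated control cultures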; conditions: S. cerevisiae rad50 mutant strain, stronger effect = higher value
Method in brief: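 rad50EPP+ yeast treated with test compounds. Readout: growth vs vehicle control.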

[12] = NCI Yeast Anticancer Drug Screen. Data for the mgt1 strain (AID 153); conditions: S. cerevisiae mgt1 mutant growth inhibition, stronger effect = higher value
Method in brief: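 Growth inhibition relative to vehicle controls was scored for the mgt1 yeast strain after compound exposure.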

[13] = NCI Yeast Anticancer Drug Screen. Data for the rad50 strain (AID 155);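 also: 0% = growth of vehicle-only cultures of the same strain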; conditions: S. cerevisiae rad50 strain growth inhibition, stronger effect = higher value
Method in brief: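 Cells are treated with compound, grown, and their growth is then scored against vehicle-only cultures of the same repair-deficient yeast strain.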

[14] = NCI Yeast Anticancer Drug Screen. Data for the mec2-1 strain (AID 157); conditions: S. cerevisiae mec2-1 strain, stronger effect = higher value
Method in brief: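 Growth inhibition is read against vehicle-treated controls after compound exposure of the mec2-1 yeast strain, which is defective in DNA damage repair or cell cycle control.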

[15] = NCI Yeast Anticancer Drug Screen. Data for the sgs1 strain (AID 173);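 also: 0% = growth of vehicle-only control cultures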; conditions: S. cerevisiae sgs1 mutant, stronger effect = higher value
Method in brief: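 Compounds applied to genetically altered yeast; growth compared with vehicle-treated cultures to give % inhibition.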

[16] = at 5.0 µM (retest, dose inferred, filed as 0.5)
[17] = at 50.0 µM (retest, dose inferred, filed as 5.0)

CCCCCCCCCCCCCCCCP(=O)(O)OP(=O)(O)OCC1OC(n2ccc(N)nc2=O)C(O)C1O (stereo not drawn)
growth inhibition ([1]; at 100.0 µM): 1% (inactive)
growth inhibition [2, 16]: -2% (inactive)
growth inhibition [2, 17]: 46% (inactive)
growth inhibition ([2]; at 50.0 µM): 88.3% (active) and 3.75% (inactive)
growth inhibition ([3]; at 1.2 µM): -3% (inactive)
growth inhibition ([3]; at 3.7 µM): -7% (inactive)
growth inhibition ([3]; at 11.0 µM): -6% (inactive)
growth inhibition ([3]; at 33.0 µM): -17% (inactive)
growth inhibition ([3]; at 100.0 µM): -17% (inactive)
growth inhibition [4, 16]: 0% (inactive)
growth inhibition [4, 17]: 6% (inactive)
growth inhibition ([4]; at 50.0 µM): 59.9% (inactive) and -13.4% (inactive)
growth inhibition ([5]; at 1.2 µM): -1% (inactive)
growth inhibition ([5]; at 3.7 µM): -2% (inactive)
growth inhibition [5, 16]: 14% (inactive)
growth inhibition ([5]; at 11.0 µM): -4% (inactive)
growth inhibition ([5]; at 33.0 µM): -10% (inactive)
growth inhibition [5, 17]: -19% (inactive)
growth inhibition ([5]; at 50.0 µM): 76% (active) and -16.8% (inactive)
growth inhibition ([5]; at 100.0 µM): -19% (inactive)
growth inhibition ([6]; at 1.2 µM): 1% (inactive)
growth inhibition ([6]; at 3.7 µM): 0% (inactive)
growth inhibition ([6]; at 11.0 µM): 1% (inactive)
growth inhibition ([6]; at 33.0 µM): 1% (inactive)
growth inhibition ([6]; at 100.0 µM): 1% (inactive)
growth inhibition ([7]; at 1.2 µM): 0% (inactive)
growth inhibition ([7]; at 3.7 µM): 0% (inactive)
growth inhibition ([7]; at 11.0 µM): 1% (inactive)
growth inhibition ([7]; at 33.0 µM): -4% (inactive)
growth inhibition ([7]; at 100.0 µM): 1% (inactive)
growth inhibition [8, 16]: -19% (inactive)
growth inhibition [8, 17]: 26% (inactive)
growth inhibition ([8]; at 50.0 µM): 74% (active) and -35.4% (inactive)
growth inhibition ([9]; at 1.2 µM): -1% (inactive)
growth inhibition ([9]; at 3.7 µM): -2% (inactive)
growth inhibition ([9]; at 11.0 µM): 3% (inactive)
growth inhibition ([9]; at 33.0 µM): 0% (inactive)
growth inhibition ([9]; at 100.0 µM): 11% (inactive)

C=C[C@H]1CN2CC[C@H]1C[C@@H]2[C@@H](O)c1ccnc2ccccc12
growth inhibition ([10]; at 1.2 µM): -1% (inactive)
growth inhibition ([10]; at 3.7 µM): -2% (inactive)
growth inhibition ([10]; at 11.0 µM): -4% (inactive)
growth inhibition ([10]; at 33.0 µM): -2% (inactive)
growth inhibition ([10]; at 100.0 µM): -2% (inactive)
growth inhibition ([11]; at 1.2 µM): -1% (inactive)
growth inhibition ([11]; at 3.7 µM): 0% (inactive)
growth inhibition ([11]; at 11.0 µM): -2% (inactive)
growth inhibition ([11]; at 33.0 µM): -3% (inactive)
growth inhibition ([11]; at 100.0 µM): -3% (inactive)
growth inhibition ([12]; at 1.2 µM): 2% (inactive)
growth inhibition ([12]; at 3.7 µM): 1% (inactive)
growth inhibition ([12]; at 11.0 µM): 3% (inactive)
growth inhibition ([12]; at 33.0 µM): 0% (inactive)
growth inhibition ([12]; at 100.0 µM): 4% (inactive)
growth inhibition ([13]; at 1.2 µM): 2% (inactive)
growth inhibition ([13]; at 3.7 µM): 10% (inactive)
growth inhibition [13, 16]: 2% (inactive)
growth inhibition ([13]; at 11.0 µM): 3% (inactive)
growth inhibition ([13]; at 33.0 µM): 2% (inactive)
growth inhibition [13, 17]: 13% (inactive)
growth inhibition ([13]; at 50.0 µM): -1.45% (inactive)
growth inhibition ([13]; at 100.0 µM): -2% (inactive)
growth inhibition ([14]; at 1.2 µM): -1% (inactive)
growth inhibition ([14]; at 3.7 µM): 3% (inactive)
growth inhibition [14, 16]: 8% (inactive)
growth inhibition ([14]; at 11.0 µM): 4% (inactive)
growth inhibition ([14]; at 33.0 µM): 2% (inactive)
growth inhibition [14, 17]: 7% (inactive)
growth inhibition ([14]; at 50.0 µM): -40.6% (inactive)
growth inhibition ([14]; at 100.0 µM): -5% (inactive)
growth inhibition ([1]; at 1.2 µM): -3% (inactive)
growth inhibition ([1]; at 3.7 µM): -9% (inactive)
growth inhibition ([1]; at 11.0 µM): -2% (inactive)
growth inhibition ([1]; at 33.0 µM): 0% (inactive)
growth inhibition ([1]; at 100.0 µM): 1% (inactive)
growth inhibition ([3]; at 1.2 µM): 1% (inactive)
growth inhibition ([3]; at 3.7 µM): 2% (inactive)
growth inhibition ([3]; at 11.0 µM): 3% (inactive)
growth inhibition ([3]; at 33.0 µM): 5% (inactive)
growth inhibition ([3]; at 100.0 µM): 2% (inactive)
growth inhibition [4, 16]: 44% (inactive)
growth inhibition [4, 17]: 14% (inactive)
growth inhibition ([4]; at 50.0 µM): 8.55% (inactive)
growth inhibition ([5]; at 1.2 µM): 3% (inactive)
growth inhibition ([5]; at 3.7 µM): -6% (inactive)
growth inhibition [5, 16]: -8% (inactive)
growth inhibition ([5]; at 11.0 µM): 1% (inactive)
growth inhibition ([5]; at 33.0 µM): 1% (inactive)
growth inhibition [5, 17]: -1% (inactive)
growth inhibition ([5]; at 50.0 µM): -7.5% (inactive)
growth inhibition ([5]; at 100.0 µM): 1% (inactive)
growth inhibition ([6]; at 1.2 µM): 0% (inactive)
growth inhibition ([6]; at 3.7 µM): 1% (inactive)
growth inhibition ([6]; at 11.0 µM): 0% (inactive)
growth inhibition ([6]; at 33.0 µM): -2% (inactive)
growth inhibition ([6]; at 100.0 µM): 1% (inactive)
growth inhibition ([7]; at 1.2 µM): -2% (inactive)
growth inhibition ([7]; at 3.7 µM): 1% (inactive)
growth inhibition ([7]; at 11.0 µM): -6% (inactive)
growth inhibition ([7]; at 33.0 µM): -7% (inactive)
growth inhibition ([7]; at 100.0 µM): 9% (inactive)
growth inhibition ([15]; at 1.2 µM): -3% (inactive)
growth inhibition ([15]; at 3.7 µM): -5% (inactive)
growth inhibition ([15]; at 11.0 µM): -6% (inactive)
growth inhibition ([15]; at 33.0 µM): -7% (inactive)
growth inhibition ([15]; at 100.0 µM): -6% (inactive)
growth inhibition [8, 16]: 2% (inactive)
growth inhibition [8, 17]: 8% (inactive)
growth inhibition ([8]; at 50.0 µM): 7.65% (inactive)
growth inhibition ([9]; at 1.2 µM): -2% (inactive)
growth inhibition ([9]; at 3.7 µM): -2% (inactive)
growth inhibition ([9]; at 11.0 µM): -9% (inactive)
growth inhibition ([9]; at 33.0 µM): -17% (inactive)
growth inhibition ([9]; at 100.0 µM): -28% (inactive)
